Bioassay records as filed in PubChem.
This is a sample that favours compounds with a hit; in the whole collection about 3.3% have one here.
DRD3 antagonist – D3 dopamine receptor (human) antagonism. P35462. max response, negative = inhibition, %. hit rate 2.5% among 360,000. D3R cells, DiscoveRx beta-arrestin luminescence, antagonist mode; hits give low values; in the data active = max response below about -50%; inconclusive = no clear call, values can overlap the other calls; also: % is scaled to controls: 0 for no effect and ±100 for the full control effect
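Cells expressing the human receptor were seeded at 1500 cells/well, incubated overnight at 37 degrees C in 5% CO2, then exposed to library compounds with dopamine controls for 90 minutes at 37 degrees C before luminescent detection.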
PI4K2A block – inhibitors of human PI4K2A; Q9BTU6; purified PI4K2A, ADP-Glo luminescence, 1 h; hits give low values; activity change, negative = inhibition, % at 76.9 µM; hit rate 0.13% among 420,000; AID 1346378; in the data active = activity change below about -50%; inconclusive = mostly about -30% to -49%;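 also: -100% = wells without enzyme as full effect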
Target sequence (Q9BTU6 whole entry, looked up): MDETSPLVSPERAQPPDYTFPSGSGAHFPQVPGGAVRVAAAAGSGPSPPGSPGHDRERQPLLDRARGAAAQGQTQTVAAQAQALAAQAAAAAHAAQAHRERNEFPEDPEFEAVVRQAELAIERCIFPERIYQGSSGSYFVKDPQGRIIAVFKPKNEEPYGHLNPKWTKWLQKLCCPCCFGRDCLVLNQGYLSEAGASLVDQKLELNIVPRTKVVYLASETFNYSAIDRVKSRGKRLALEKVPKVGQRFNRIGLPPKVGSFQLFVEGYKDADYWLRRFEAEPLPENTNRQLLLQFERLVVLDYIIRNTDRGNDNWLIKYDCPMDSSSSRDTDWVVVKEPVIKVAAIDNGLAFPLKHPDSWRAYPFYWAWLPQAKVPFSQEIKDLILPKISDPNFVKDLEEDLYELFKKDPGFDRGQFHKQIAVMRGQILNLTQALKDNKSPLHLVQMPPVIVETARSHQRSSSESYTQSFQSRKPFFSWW
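PI4K2A activity was measured by ADP-Glo luminescence: enzyme (4 ug/mL stock) and phosphatidylinositol (1.2 mM stock) in Tris pH 7.5/MgCl2/EGTA/Triton X-100 buffer were reacted with ATP (300 microM stock) for one hour at ambient temperature.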
LDHA block – LDHA (human) enzyme inhibition; hit rate 0.15% among 480,000; activity change, % (values are at about 110 or 230 µM); AID 1347041; purified LDHA, NADH/diaphorase-resazurin fluorescence; hits give low values; in the data active = activity change below about -30%; inconclusive = mostly about -25% to -30%;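 also: plate controls were DMSO wells for no effect and wells without enzyme for full effect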
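Enzyme activity of human lactate dehydrogenase 5 (2 nM; 0.06 mM NADH, 0.2 mM pyruvate, 5 min, RT) is measured via a resazurin/diaphorase fluorescence readout of residual NADH.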
D3 ag – D3 dopamine receptor (human) agonism. D3R DiscoveRx beta-arrestin cells, luminescence, 90 min. max activation, %. hit rate 0.58% among 410,000. AID 652048; in the data active = max activation above about 30%; also: 0% is about no effect
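Cells at 1500/well, incubated overnight, then treated with pinned compounds (dopamine as control) for 90 min at 37 degrees C. DiscoveRx reagent added for 30 - 60 minutes at room temperature; luminescence read.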
PI5P4Ka inh – blocks human PI5P4K alpha kinase activity; AID 652105; PI5P4Kalpha enzyme, ADP-Glo luminescence, 60 min; hits give low values; P48426; max response, %; hit rate 1.2% among 330,000; active = max response of -50% or lower; inconclusive = between -30% and -50%; inactive = -30% or higher; also: value at the top dose of about 77 µM; % is scaled to controls: 0 for no effect and ±100 for the full control effect
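Controls without substrate or without enzyme flank wells where PI5P4Kalpha converts substrate using 5 microM ATP (final). Incubation lasts 60 minutes at room temperature; ADP formed is read by ADP-Glo luminescence.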
* hit, by the source's call; ! = not confirmed by another sample.

For NCCCN1CCN(CCCN)CC1 the results were LDHA block 5.7.
`COc1cc(C(=O)NCC2CCCO2)cc(Cl)c1OCCC(C)C` (stereo not given) gave LDHA block 8.4.
Screening Nc1ccc(S(=O)(=O)NN=CC=Cc2ccccc2[N+](=O)[O-])cc1 returned DRD3 antagonist -65.2*, PI4K2A block 0.9, LDHA block 0.0, D3 ag -17.0 and PI5P4Ka inh -5.0.
Screening CN(C)c1ccc(NC(=O)CN2CCC(C(=O)c3ccc(F)cc3)CC2)cc1 returned DRD3 antagonist -81.6*, PI4K2A block -1.1, LDHA block -4.0 and D3 ag -27.2.
`O=C(O)c1ccc2c(c1)S(=O)(=O)c1cc(N3CCN(c4ncccn4)CC3)ccc1C2=O` gave DRD3 antagonist -1.2, PI4K2A block 4.4, LDHA block -2.2, D3 ag -3.3 and PI5P4Ka inh -56.9*.
N#CC1=C(N)NC(SCc2ccc(Cl)cc2)=C(C#N)C12CCCCC2 was read as DRD3 antagonist 0.0, PI4K2A block 2.2, LDHA block -3.9, D3 ag 0.6 and PI5P4Ka inh -2.1.
For COc1ccc(C(CNC(=O)c2cccc(NS(=O)(=O)c3ccccc3)c2)N(C)C)cc1 (stereo not given) the results were DRD3 antagonist inconclusive, PI4K2A block -1.1, LDHA block -0.8, D3 ag -10.4 and PI5P4Ka inh -1.9.
For OCCN1CCN(CCSc2ccccc2)CC1 the results were DRD3 antagonist -60.6*, PI4K2A block -1.3, LDHA block -4.1, D3 ag -5.0 and PI5P4Ka inh -0.1.
For Cc1ccc(C(=O)CSc2n[nH]c(C)n2)cc1 the results were DRD3 antagonist 13.1, PI4K2A block 2.3, LDHA block 1.8 and D3 ag 0.6.
Screening CC(=O)N1CCC(NC(=O)/C=C/c2cnc3ccccc3n2)CC1 returned LDHA block 2.5.
Screening O=C1S/C(=C\c2cccs2)C(=O)N1c1ccc(O)cc1 returned DRD3 antagonist -4.9, PI4K2A block -0.7, LDHA block -10.2, D3 ag 3.8 and PI5P4Ka inh 1.0.
`c1c(C2CCCCC2)n[nH]c1CN1CCCCC1` gave DRD3 antagonist -72.9*, PI4K2A block 2.6, LDHA block -1.2, D3 ag -8.1 and PI5P4Ka inh -5.6.
Screening CCCCCCCCCCCCN1[C@@H](CC(=O)OC)c2cc(F)cc(F)c2S1(=O)=O returned DRD3 antagonist 8.0, PI4K2A block 0.7, LDHA block 0.2, D3 ag 30.6* and PI5P4Ka inh 19.8.
`CC1Nc2ncnc(N3CCc4ccccc4C3)c2N(Cc2ccc(Br)cc2)C1=O` (stereo not given) gave DRD3 antagonist -55.4*!, PI4K2A block 5.3, LDHA block 0.3, D3 ag -16.7 and PI5P4Ka inh -11.9.
For CC1CCCN(CCOCCOc2ccc(Cl)cc2Br)C1 (stereo not given) the results were DRD3 antagonist -99.6*, PI4K2A block 0.0, LDHA block -13.0 and D3 ag -53.0.
`C=C(CCC(=O)c1ccccc1)C(=O)c1ccccc1` gave DRD3 antagonist -53.8*, PI4K2A block 45.0, LDHA block -10.4, D3 ag -14.3 and PI5P4Ka inh 0.1.
O=C(COC(=O)c1cccnc1Cl)c1ccc(F)cc1 was read as DRD3 antagonist -23.6, PI4K2A block -6.9, LDHA block -5.2, D3 ag -12.9 and PI5P4Ka inh -2.7.
For CCCCSc1nc2c(c(=O)[nH]c(=O)n2C)n1CC(O)COc1ccc(Cl)cc1 (stereo not given) the results were LDHA block -7.7.
For CCOC(=O)c1c(C)[nH]c(=S)c(C#N)c1-c1ccc(OC)cc1 the results were DRD3 antagonist 22.5, PI4K2A block 0.0, LDHA block -7.1 and D3 ag -0.9.
For c1ccc(SCCOCCN2CCc3ccccc3C2)cc1 the results were DRD3 antagonist -78.2*, PI4K2A block -4.2, LDHA block -4.0, D3 ag -29.4 and PI5P4Ka inh 5.4.
Screening O=C(Nc1ccccc1)Nc1c(NC2CCCC2)c2ccccc2oc1=O returned LDHA block 1.4.
Screening C(=C\c1ccccc1)/CN1CCN(C(c2cccc3ccccc23)c2nnnn2-c2ccc3c(c2)OCCO3)CC1 (stereo not given) returned DRD3 antagonist -72.6*, PI4K2A block -5.9, LDHA block -5.1, D3 ag -9.7 and PI5P4Ka inh 17.4.
`O=C(Cn1cc(COc2c(F)c(F)cc(F)c2F)nn1)c1ccc(O)cc1` gave DRD3 antagonist -79.4*, PI4K2A block -29.2, LDHA block 11.2, D3 ag 1.3 and PI5P4Ka inh -2.3.
`CCc1ccc(OCC(O)Cn2nc(-c3ccc(F)cc3)oc2=O)cc1` (stereo not given) gave LDHA block -1.3.
Cc1cc(C(=O)NCc2ccccc2)c2c(C)nn(-c3cccc(F)c3)c2n1 was read as PI4K2A block 1.3, LDHA block -7.4 and D3 ag 9.9.
Screening CSc1cc(C)c(OCC(=O)Nc2ccc(NC(C)=O)cc2)c(C)c1 returned DRD3 antagonist -52.5*, PI4K2A block 5.4, LDHA block -2.4, D3 ag -2.2 and PI5P4Ka inh -2.2.
`COC(=O)c1ccc2c(=O)n(NC(C)=O)c(=S)[nH]c2c1` gave DRD3 antagonist 11.0, PI4K2A block -1.1, LDHA block 7.3 and D3 ag -14.7.
For O=C(N/N=C/c1cc([N+](=O)[O-])cc([N+](=O)[O-])c1O)C(O)(c1ccccc1)c1ccccc1 the results were DRD3 antagonist -15.9, PI4K2A block -3.9, LDHA block 0.0, D3 ag -5.6 and PI5P4Ka inh inconclusive.
Nn1c(=S)[nH]c2sc3c(c2c1=O)CCCC3 was read as DRD3 antagonist 0.3, PI4K2A block -2.3, LDHA block 2.3, D3 ag 9.3 and PI5P4Ka inh -70.1*.
`Cc1ccc2c(c1)N(CC(=O)N1CCCC1)C(=O)c1cccnc1O2` gave DRD3 antagonist -85.8*, PI4K2A block -4.0, LDHA block -0.2, D3 ag -1.6 and PI5P4Ka inh 2.4.
Screening CCOc1cc(C(=O)Nc2cccc3ncccc23)cc(OCC)c1OCC returned DRD3 antagonist -16.8, PI4K2A block -6.3, LDHA block 0.2 and D3 ag 35.4*.
Screening c1ccc(Cn2nnnc2C(c2cccs2)N2CCCCCC2)cc1 (stereo not given) returned DRD3 antagonist -20.4, PI4K2A block -2.1, LDHA block -6.5 and D3 ag -11.8.
For COc1ccccc1C(C)N(C)C(=O)CCn1ccc2ccccc21 (stereo not given) the results were LDHA block -24.5.
